Results from PubChem BioAssay (NCI).
The panel holds about 79,000 compounds, 15% with a hit somewhere; the sample as a whole holds those more often. A number with no mark means an inactive call. The source made the active and inactive calls. Cut-off read from the data, not from the text of the source: active = growth inhibition above about 70%; inactive = the rest.

Experiments:
[1] = NCI Yeast Anticancer Drug Screen. Data for the rad50 strain (AID 155);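 note: 0% = growth of vehicle-only cultures of the same strain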; settings: S. cerevisiae rad50 strain growth inhibition, stronger effect = higher value
How it was run: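 Vehicle-treated cultures provide the reference for the growth inhibition reported for compound-exposed, repair-deficient yeast.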

[2] = NCI Yeast Anticancer Drug Screen. Data for the mec2-1 strain (AID 157); settings: S. cerevisiae mec2-1 strain, stronger effect = higher value
How it was run: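 Compounds were applied to mec2-1 yeast cells. Their growth was then compared with that of vehicle-treated cultures to give growth inhibition.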

[3] = NCI Yeast Anticancer Drug Screen. Data for the sgs1 mgt1 strain (AID 161);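 note: 0% = growth of cultures given vehicle only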; settings: S. cerevisiae sgs1 mgt1 strain, stronger effect = higher value
How it was run: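 Percent growth inhibition was derived by comparing compound-exposed mutant yeast with vehicle-exposed cultures. The strain carries alterations in DNA damage repair.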

[4] = NCI Yeast Anticancer Drug Screen. Data for the cln2 rad14 strain (AID 165);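 note: 0% = growth equal to vehicle treated cultures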; settings: S. cerevisiae cln2 rad14 strain, stronger effect = higher value
How it was run: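 Strain: cln2 rad14 yeast, altered in cell cycle control and DNA damage repair. Read-out: growth inhibition vs vehicle.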

[5] = NCI Yeast Anticancer Drug Screen. Data for the bub3 strain (AID 167); settings: S. cerevisiae bub3 mutant strain, stronger effect = higher value
How it was run: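 Mutant yeast screening strain plus compound; vehicle-treated cultures serve as the 0% inhibition reference.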

[6] = NCI Yeast Anticancer Drug Screen. Data for the mlh1 rad18 strain (AID 175); settings: S. cerevisiae mlh1 rad18 strain growth inhibition, stronger effect = higher value
How it was run: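 A repair-deficient yeast strain is exposed to test compound, and growth is scored relative to vehicle-treated controls.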

[7] = at 5.0 µM (retest, dose inferred, filed as 0.5)
[8] = at 50.0 µM (retest, dose inferred, filed as 5.0)

[Cl][Hg][Cl].c1cnccn1
growth inhibition [1, 7]: 39%
growth inhibition [1, 8]: 97% (active)
growth inhibition ([1]; at 50.0 µM): 92.2% (active)
growth inhibition [2, 7]: 40%
growth inhibition [2, 8]: 98% (active)
growth inhibition ([2]; at 50.0 µM): 93.8% (active)
growth inhibition [3, 7]: 99% (active)
growth inhibition [3, 8]: 99% (active)
growth inhibition ([3]; at 50.0 µM): 94.3% (active)
growth inhibition [4, 7]: 80% (active)
growth inhibition [4, 8]: 97% (active)
growth inhibition ([4]; at 50.0 µM): 93.2% (active)
growth inhibition [5, 7]: 99% (active)
growth inhibition [5, 8]: 99% (active)
growth inhibition ([5]; at 50.0 µM): 93.2% (active)
growth inhibition [6, 7]: 32%
growth inhibition [6, 8]: 99% (active)
growth inhibition ([6]; at 50.0 µM): 93% (active)

CC(=O)NC1C(S[As](C)C)OC(COC(C)=O)C(OC(C)=O)C1OC(C)=O (configuration not stated)
growth inhibition [1, 7]: 59%
growth inhibition [1, 8]: 98% (active)
growth inhibition ([1]; at 50.0 µM): 91% (active)
growth inhibition [2, 7]: 18%
growth inhibition [2, 8]: 95% (active)
growth inhibition ([2]; at 50.0 µM): 92.4% (active)
growth inhibition [3, 7]: 21%
growth inhibition [3, 8]: 54%
growth inhibition ([3]; at 50.0 µM): 88.5% (active)
growth inhibition [4, 7]: 12%
growth inhibition [4, 8]: 73% (active)
growth inhibition ([4]; at 50.0 µM): 88.7% (active)
growth inhibition [5, 7]: 55%
growth inhibition [5, 8]: 98% (active)
growth inhibition ([5]; at 50.0 µM): 86.1% (active)
growth inhibition [6, 7]: 44%
growth inhibition [6, 8]: 98% (active)
growth inhibition ([6]; at 50.0 µM): 89.5% (active)

CCC[As](CCC)SC1CCC2(C)C(=CCC3C4CCC(=O)C4(C)CCC32)C1 (configuration not stated)
growth inhibition [1, 7]: 17%
growth inhibition [1, 8]: 98% (active)
growth inhibition ([1]; at 50.0 µM): 49.5%
growth inhibition [2, 7]: 9%
growth inhibition [2, 8]: 87% (active)
growth inhibition ([2]; at 50.0 µM): 3.1%
growth inhibition [3, 7]: 19%
growth inhibition [3, 8]: 84% (active)
growth inhibition ([3]; at 50.0 µM): 82% (active)
growth inhibition [4, 7]: -3%
growth inhibition [4, 8]: 89% (active)
growth inhibition ([4]; at 50.0 µM): 34.8%
growth inhibition [5, 7]: 0%
growth inhibition [5, 8]: 77% (active)
growth inhibition ([5]; at 50.0 µM): 17.4%
growth inhibition [6, 7]: 11%
growth inhibition [6, 8]: 97% (active)
growth inhibition ([6]; at 50.0 µM): 88.5% (active)

C1CC[N-]CC1.[Cl][Au]([Cl])[Cl]
growth inhibition [1, 7]: 42%
growth inhibition [1, 8]: 93% (active)
growth inhibition ([1]; at 50.0 µM): 93.3% (active)
growth inhibition [2, 7]: 15%
growth inhibition [2, 8]: 63%
growth inhibition ([2]; at 50.0 µM): 65.5%
growth inhibition [3, 7]: 26%
growth inhibition [3, 8]: 89% (active)
growth inhibition ([3]; at 50.0 µM): 93% (active)
growth inhibition [4, 7]: 31%
growth inhibition [4, 8]: 74% (active)
growth inhibition ([4]; at 50.0 µM): 60.4%
growth inhibition [5, 7]: 25%
growth inhibition [5, 8]: 76% (active)
growth inhibition ([5]; at 50.0 µM): 48.9%
growth inhibition [6, 7]: 34%
growth inhibition [6, 8]: 94% (active)
growth inhibition ([6]; at 50.0 µM): 96.8% (active)

CCC[CH2][Sn]1([CH2]CCC)[O]C(=O)c2cccnc2[O]1
growth inhibition [1, 7]: 34%
growth inhibition [1, 8]: 94% (active)
growth inhibition ([1]; at 50.0 µM): 85.3% (active)
growth inhibition [2, 7]: 31%
growth inhibition [2, 8]: 97% (active)
growth inhibition ([2]; at 50.0 µM): 85.5% (active)
growth inhibition [3, 7]: 42%
growth inhibition [3, 8]: 97% (active)
growth inhibition ([3]; at 50.0 µM): 85.3% (active)
growth inhibition [4, 7]: 22%
growth inhibition [4, 8]: 93% (active)
growth inhibition ([4]; at 50.0 µM): 78.4% (active)
growth inhibition [5, 7]: 47%
growth inhibition [5, 8]: 97% (active)
growth inhibition ([5]; at 50.0 µM): 87.7% (active)
growth inhibition [6, 7]: 51%
growth inhibition [6, 8]: 97% (active)
growth inhibition ([6]; at 50.0 µM): 84.5% (active)

O=C1C(Cl)=C(Cl)C(=O)N1c1ccc(F)cc1
growth inhibition [1, 7]: 53%
growth inhibition [1, 8]: 99% (active)
growth inhibition ([1]; at 50.0 µM): 52%
growth inhibition [2, 7]: 42%
growth inhibition [2, 8]: 100% (active)
growth inhibition ([2]; at 50.0 µM): 28.8%
growth inhibition [3, 7]: 28%
growth inhibition [3, 8]: 100% (active)
growth inhibition ([3]; at 50.0 µM): 88.3% (active)
growth inhibition [4, 7]: 24%
growth inhibition [4, 8]: 99% (active)
growth inhibition ([4]; at 50.0 µM): 89.2% (active)
growth inhibition [5, 7]: 35%
growth inhibition [5, 8]: 99% (active)
growth inhibition ([5]; at 50.0 µM): 90.8% (active)
growth inhibition [6, 7]: 45%
growth inhibition [6, 8]: 100% (active)
growth inhibition ([6]; at 50.0 µM): 48.1%

CC(C)(C)C[CH2][Hg][Cl]
growth inhibition [1, 7]: 99% (active)
growth inhibition [1, 8]: 99% (active)
growth inhibition ([1]; at 50.0 µM): 99.2% (active)
growth inhibition [2, 7]: 100% (active)
growth inhibition [2, 8]: 99% (active)
growth inhibition ([2]; at 50.0 µM): 99.7% (active)
growth inhibition [3, 7]: 100% (active)
growth inhibition [3, 8]: 100% (active)
growth inhibition ([3]; at 50.0 µM): 99.5% (active)
growth inhibition [4, 7]: 99% (active)
growth inhibition [4, 8]: 100% (active)
growth inhibition ([4]; at 50.0 µM): 99.5% (active)
growth inhibition [5, 7]: 99% (active)
growth inhibition [5, 8]: 99% (active)
growth inhibition ([5]; at 50.0 µM): 99.6% (active)
growth inhibition [6, 7]: 100% (active)
growth inhibition [6, 8]: 100% (active)
growth inhibition ([6]; at 50.0 µM): 99.5% (active)

O=C(CCl)c1ccc(O)cc1
growth inhibition [1, 7]: 16%
growth inhibition [1, 8]: 96% (active)
growth inhibition ([1]; at 50.0 µM): 91.5% (active)
growth inhibition [2, 7]: 21%
growth inhibition [2, 8]: 98% (active)
growth inhibition ([2]; at 50.0 µM): 98.2% (active)
growth inhibition [3, 7]: 31%
growth inhibition [3, 8]: 97% (active)
growth inhibition ([3]; at 50.0 µM): 97.3% (active)
growth inhibition [4, 7]: 7%
growth inhibition [4, 8]: 97% (active)
growth inhibition ([4]; at 50.0 µM): 89.2% (active)
growth inhibition [5, 7]: 20%
growth inhibition [5, 8]: 98% (active)
growth inhibition ([5]; at 50.0 µM): 96% (active)
growth inhibition [6, 7]: 22%
growth inhibition [6, 8]: 98% (active)
growth inhibition ([6]; at 50.0 µM): 97.8% (active)

CC(C)c1cccc(C(C)C)c1NC(=O)C(=O)CC(=O)CC(c1ccccc1)c1c(O)c2ccccc2oc1=O (configuration not stated)
growth inhibition [1, 7]: 8%
growth inhibition [1, 8]: 8%
growth inhibition ([1]; at 50.0 µM): 59.4%
growth inhibition [2, 7]: -12%
growth inhibition [2, 8]: -12%
growth inhibition ([2]; at 50.0 µM): 43%
growth inhibition [3, 7]: 11%
growth inhibition [3, 8]: 11%
growth inhibition ([3]; at 50.0 µM): 71% (active)
growth inhibition [4, 7]: -2%
growth inhibition [4, 8]: -2%
growth inhibition ([4]; at 50.0 µM): 55.2%
growth inhibition [5, 7]: -1%
growth inhibition [5, 8]: -1%
growth inhibition ([5]; at 50.0 µM): 70.7% (active)
growth inhibition [6, 7]: 7%
growth inhibition [6, 8]: 7%
growth inhibition ([6]; at 50.0 µM): 58.6%
